Experimental data reported in PubChem BioAssay (NCATS).
Records with an inconclusive call do not appear.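 The calls were made as follows, unless noted: active = compounds whose dose series gives a full or clear partial fitted curve of increased nuclear translocation; inconclusive = weak partial curve or effect only at the top dose; inactive = no dose-dependent translocation response.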

target: Glucocorticoid receptor (Homo sapiens) (UniProt P04150); test: GR-GFP Redistribution (AID 450); settings: U2OS GR-GFP nuclear translocation, laser cytometry, 2 h; series mostly up to 20.6 µM; translocation activation: at the top concentration; also: potency is read from the fitted curve at half-maximal effect
Sequence (P04150 whole entry, looked up): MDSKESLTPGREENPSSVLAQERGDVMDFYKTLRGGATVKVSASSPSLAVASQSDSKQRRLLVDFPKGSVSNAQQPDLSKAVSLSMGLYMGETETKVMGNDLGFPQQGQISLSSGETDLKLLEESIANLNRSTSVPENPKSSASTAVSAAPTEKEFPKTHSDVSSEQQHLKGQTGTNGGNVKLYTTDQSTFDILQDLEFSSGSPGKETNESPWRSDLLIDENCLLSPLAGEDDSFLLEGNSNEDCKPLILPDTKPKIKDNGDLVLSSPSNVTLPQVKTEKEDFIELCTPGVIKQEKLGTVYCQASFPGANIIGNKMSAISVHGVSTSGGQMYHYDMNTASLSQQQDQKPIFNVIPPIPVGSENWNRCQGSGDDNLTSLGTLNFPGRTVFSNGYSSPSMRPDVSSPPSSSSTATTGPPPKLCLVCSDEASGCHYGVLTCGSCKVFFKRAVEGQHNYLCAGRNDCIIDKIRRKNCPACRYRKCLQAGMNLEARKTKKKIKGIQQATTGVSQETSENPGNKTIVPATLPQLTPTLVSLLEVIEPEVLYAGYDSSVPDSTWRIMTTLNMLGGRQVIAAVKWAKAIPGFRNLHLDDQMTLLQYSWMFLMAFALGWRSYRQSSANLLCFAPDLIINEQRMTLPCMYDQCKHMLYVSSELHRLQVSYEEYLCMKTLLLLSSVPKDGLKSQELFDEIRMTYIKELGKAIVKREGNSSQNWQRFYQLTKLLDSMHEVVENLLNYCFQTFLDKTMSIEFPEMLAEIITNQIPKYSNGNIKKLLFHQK

Potency, inactive:
CN(C)CCOC(=O)Cc1ccc(Cl)cc1 > 20.6 µM
CN(C)CCCO[C@H]1[C@H]([C@H](O)CO)O[C@H]2OC(C)(C)O[C@@H]21 > 46 µM
Cc1ccc(SCc2[nH]nc3c2C(c2ccc(C)o2)C(C#N)=C(N)O3)cc1 (stereo not drawn) > 20.6 µM
COc1ccccc1C1/C(=C(/O)c2ccc(OC(C)C)cc2)C(=O)C(=O)N1c1cc(C)on1 (stereo not drawn) > 20.6 µM
Cn1c2c(c(=O)n(C)c1=O)C(NC(=O)C(C)(C)C)(C(F)(F)F)C(=O)N2 (stereo not drawn) > 20.6 µM
CCOc1ccc(C2C(C(=O)c3ccc(C)o3)=C(O)C(=O)N2CCN2CCOCC2)cc1OC (stereo not drawn) > 20.6 µM
CCc1ccc(NC(=O)CSC2=C(C#N)C(c3ccc4c(c3)OCO4)CC(=O)N2)cc1 (stereo not drawn) > 20.6 µM
COCc1cc(C)nc(SCC(=O)Nc2ccc(C)c(C)c2)c1C#N > 20.6 µM
CCOC(=O)CSC1=C(C#N)C(=O)NC(c2ccc(OC)c(OC)c2)S1 (stereo not drawn) > 20.6 µM
Cc1ccc(Oc2nc3c(c(=O)n(Cc4ccccc4F)c(=O)n3C)n2C)cc1 > 20.6 µM
CC(C)(C)OC(=O)N1CC=C2C(C#N)=C(N)C(C#N)(C#N)[C@H](c3cccnc3)[C@H]2C1 > 20.6 µM
CCC(c1c(C)n(C)n(-c2ccccc2)c1=O)c1c(C)n(C)n(-c2ccccc2)c1=O > 20.6 µM
C=C(Br)CN1CCN(CC(=C)Br)CC1 > 20.6 µM
CC(C)(C)c1ccc(O)c(N)c1 > 20.6 µM
CCCCCCCCCCCCCCCCCC(=O)NC[C@@H](COP(=O)([O-])OCC[N+](C)(C)C)OCC > 46 µM
Oc1ccc(Br)cc1CNn1cnnc1 > 20.6 µM
CCn1cc(C(=O)NCc2ccccn2)c(=O)c2cc(F)c(N3CCN(C)CC3)cc21 > 20.6 µM
COC(=O)/C(=C1/Oc2cc(C)oc(=O)c2S1)C(F)(F)F > 20.6 µM
Cn1c(=O)n(Cc2ccccc2)c(=O)c2c1nc(NCC1CCCO1)n2Cc1ccccc1 (stereo not drawn) > 20.6 µM
N#Cc1c2c(c(-c3ccccc3)[nH]c1=O)CCCC2 > 20.6 µM
CC1(C)Cc2c(C#N)c(NCC3CCCO3)nc(-c3ccco3)c2CO1 (stereo not drawn) > 20.6 µM
Cc1ccc(-c2nn3c(-c4cccc(Cl)c4)nnc3s2)cc1 > 20.6 µM
CSc1nc(N2CCCC2)c2c(c1C#N)CC(C)(C)OC2 > 20.6 µM
CC1(C(=O)CSc2ncn[nH]2)CCC(=O)O1 (stereo not drawn) > 20.6 µM
COc1ccc(-c2nn3c(COc4ccccc4)nnc3s2)cc1OC > 20.6 µM
COc1ccc(CCCNC(=O)CC#N)cc1OC > 20.6 µM
CCCCOC(=O)CSc1nc(N)c(C#N)c(-c2ccc(OC)cc2)c1C#N > 20.6 µM
Cc1cc(C)n(C(=O)CN2C(=O)CCC2=O)n1 > 20.6 µM
CC(=O)C1=C(O)C(=O)N(c2cccc(C(=O)O)c2)C1c1ccccc1F (stereo not drawn) > 20.6 µM
CC(=O)c1ccc(O)c(CO)c1 > 20.6 µM
CCCCCCCCCC(=O)N[C@@H](CN1CCOCC1)[C@@H](O)c1ccccc1 > 46 µM
CCC(C)Nc1nc(OC)nc(N(C)C#N)n1 (stereo not drawn) > 20.6 µM
CCC(=O)Nc1nc(C)c(Oc2ccccc2)c(=O)[nH]1 > 20.6 µM
COc1ccc(N(CN2C(=O)C3C4C=CC(C4)C3C2=O)C(=O)c2ccco2)cc1 (stereo not drawn) > 20.6 µM
CC[C@H](C)[C@@H]1O[C@]2(CC[C@@H]1C)C[C@H]1C[C@H](CC=C(C)[C@@H](O[C@@H]3C[C@H](OC)[C@H](O[C@@H]4C[C@H](OC)[C@H](O)[C@H](C)O4)[C@H](C)O3)[C@@H](C)C=CC=C3CO[C@@H]4[C@@H](O)C(C)=C[C@@H](C(=O)O1)[C@]34O)O2 > 20.6 µM
CC(=O)Oc1oc(-c2ccccc2)nc1/C=N/c1ccccn1 > 20.6 µM
COC(=O)C(NC(C)=O)(Nc1ccc(Br)cn1)C(F)(F)F (stereo not drawn) > 20.6 µM
CCCCN(C(=O)CCC(=O)O)C1CC(=O)N(c2ccc(OCCC)cc2)C1=O (stereo not drawn) > 20.6 µM
Cn1c(=O)c2c(nc(Br)n2Cc2ccc3ccccc3c2)n(C)c1=O > 20.6 µM

target: 3',5'-cyclic-AMP phosphodiesterase 4B (Homo sapiens) (UniProt Q07343); test: qHTS Assay for Inhibitors of PDE-IV (AID 607; active = well fitted activation curve with a large enough effect in the main read-out, with a control signal flat, not every such curve was filed as active; also: % of control where 0% means no effect); settings: HEK293 ACTOne CNG channel cells, membrane potential fluorescence; series mostly up to 22.9 µM; activation (PDE inhibition): at the top concentration
Sequence (Q07343 whole entry, looked up): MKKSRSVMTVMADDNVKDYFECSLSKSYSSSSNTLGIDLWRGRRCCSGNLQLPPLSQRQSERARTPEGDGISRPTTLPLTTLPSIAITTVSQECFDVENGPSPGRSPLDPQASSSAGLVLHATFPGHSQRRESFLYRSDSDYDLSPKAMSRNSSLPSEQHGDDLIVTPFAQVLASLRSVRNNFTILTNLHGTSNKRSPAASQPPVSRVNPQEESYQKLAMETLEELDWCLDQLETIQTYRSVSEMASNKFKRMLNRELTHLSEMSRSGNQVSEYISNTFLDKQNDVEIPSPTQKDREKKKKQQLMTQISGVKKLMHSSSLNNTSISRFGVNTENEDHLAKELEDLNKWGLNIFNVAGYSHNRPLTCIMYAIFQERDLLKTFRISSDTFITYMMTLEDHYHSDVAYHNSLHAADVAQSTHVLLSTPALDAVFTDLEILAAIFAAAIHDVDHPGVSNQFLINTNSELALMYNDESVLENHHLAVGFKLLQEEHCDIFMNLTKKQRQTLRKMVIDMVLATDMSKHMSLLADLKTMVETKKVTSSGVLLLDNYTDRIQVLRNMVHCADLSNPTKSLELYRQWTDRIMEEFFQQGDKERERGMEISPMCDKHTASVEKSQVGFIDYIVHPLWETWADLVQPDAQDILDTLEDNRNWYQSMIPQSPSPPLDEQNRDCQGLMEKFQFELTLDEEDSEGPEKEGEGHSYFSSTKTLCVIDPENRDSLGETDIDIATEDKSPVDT
Outline: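 Live HEK293 cells with a modified cyclic nucleotide-gated (CNG) channel report intracellular cAMP via membrane-potential dye fluorescence (ex 535/em 590 nm). Endogenous PDE-IV was targeted. Compounds were tested at up to 22.9 uM final; RO 20-1724 100 uM served as control.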

Activation (PDE inhibition), inactive:
CN(C)CCCO[C@H]1[C@H]([C@H](O)CO)O[C@H]2OC(C)(C)O[C@@H]21 3.19%
CCCCCCCCCCCCCCCCCC(=O)NC[C@@H](COP(=O)([O-])OCC[N+](C)(C)C)OCC 13.6%
CCCCCCCCCC(=O)N[C@@H](CN1CCOCC1)[C@@H](O)c1ccccc1 5.24%
CC[C@H](C)[C@@H]1O[C@]2(CC[C@@H]1C)C[C@H]1C[C@H](CC=C(C)[C@@H](O[C@@H]3C[C@H](OC)[C@H](O[C@@H]4C[C@H](OC)[C@H](O)[C@H](C)O4)[C@H](C)O3)[C@@H](C)C=CC=C3CO[C@@H]4[C@@H](O)C(C)=C[C@@H](C(=O)O1)[C@]34O)O2 -6.45%
